Measured values as given in PubChem BioAssay AID1626 (SRMLSC, 2009).
About 2,000 (0.91%) of roughly 220,000 compounds were called active. Another 2% or so got no clear call; they are omitted. The list is a sample of the results. Entries with a potency or affinity are not part of this list. Values without a mark were called inactive. Rule as the data show it: inconclusive = inhibition above about 80% without an active follow-up result; inactive = below that; test concentration not stated here.

test: M. tuberculosis H37Rv growth inhibitors, H37Rv strain (AID 1626); conditions: active compounds read high, concentration not given here;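 also: bacteria incubated seven days before Alamar blue readout; 0% = bacteria only wells and 100% = bacteria with antibiotic wells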

Question: For `O=C(OCC(=O)N1CCN(C(=O)c2ccco2)CC1)c1cccc(S(=O)(=O)N2CCc3ccccc32)c1`, which inhibition is on record?
Answer: 2.78%

Question: For `CC(C)C(=O)N1CCN(c2ccc([N+](=O)[O-])cc2Cl)CC1`, which inhibition is on record?
Answer: 0.58%

Question: With `COc1ccc(/C=N/NC(=O)C(C)n2nnc3ccccc32)cc1OC` (stereo not drawn) as the molecule, how does the inhibition read?
Answer: -3.28%

Question: Which inhibition does the source give for `C=CCN1C(=O)C(Cc2ccc(OC)cc2)S/C1=N\N=C\c1cccs1` (stereo not drawn) here?
Answer: -5.41%

Question: With `COc1ccc(OC)c(C(=O)c2ccc(C(=O)N3CCCCC3)cc2)c1` as the molecule, how does the inhibition read?
Answer: -2.08%

Question: Which inhibition does the source give for `Cc1cc(Br)c2c(c1)/C(=C/C(=O)c1cccs1)C(=O)N2` here?
Answer: 79.9%

Question: Which inhibition does the source give for `O=C(/C=C1\C(=O)Nc2ccccc21)/C=C1\C(=O)Nc2ccccc21` here?
Answer: 9.02%

Question: For `CCc1ccc2c(c1)C(O)(CC(=O)c1cccs1)C(=O)N2` (stereo not drawn), which inhibition is on record?
Answer: 3.05%

Question: For `Cc1cccc2c1NC(=O)/C2=C\C(=O)c1cccs1`, which inhibition is on record?
Answer: 12.6%

Question: With `Cn1c(N)c(C(=O)COC(=O)C2CC(=O)N(Cc3ccccc3)C2)c(=O)n(C)c1=O` (stereo not drawn) as the molecule, how does the inhibition read?
Answer: 0.39%

Question: Which inhibition does the source give for `CC(C)(C)Nc1nc(SCC(=O)Nc2ccccc2)nc(N2CCOCC2)n1` here?
Answer: -1.07%

Question: For `O=C(Nc1ccccc1)c1ccn[nH]1`, which inhibition is on record?
Answer: -7.96%

Question: With `COc1ccccc1CNc1ncnc2cc(Cl)ccc12` as the molecule, how does the inhibition read?
Answer: -2.22%

Question: With `CC(C)N1CCC(N2CCN(C/C=C/c3ccccc3)CC2CCO)CC1` (stereo not drawn) as the molecule, how does the inhibition read?
Answer: -1.35%

Question: For `Cc1ccc(C(c2nnnn2C(C)(C)C)N2CCN(C3CCCC3)CC2)cc1` (stereo not drawn), which inhibition is on record?
Answer: -4.57%

Question: For `Cc1cc(C)c(-c2cc(NC(=O)CSc3nncn3C)n(-c3ccccc3)n2)cc1C`, which inhibition is on record?
Answer: 5.63%

Question: For `CCOC(=O)C1=C(CC)Nc2ccccc2N=C1NC(=O)c1cc(S(=O)(=O)N(C)C)ccc1Cl`, which inhibition is on record?
Answer: 5.31%

Question: For `CCOC(=O)C1=C(CC)Nc2ccccc2N=C1NC(=O)Nc1ccccc1OC`, which inhibition is on record?
Answer: 5.38%

Question: Which inhibition does the source give for `Cc1ccc(SCc2cc(=O)[nH]c(/N=C(\N)Nc3cccc4ccccc34)n2)cc1` here?
Answer: 2.6%

Question: For `CC1(C)CC(=O)C2=C(C1)NC1=C(C(=O)c3ccccc31)C2c1cccnc1` (stereo not drawn), which inhibition is on record?
Answer: 11.2%

Question: For `CC1(C)CC(=O)C2=C(C1)NC1=C(C(=O)c3ccccc31)C2c1ccccc1` (stereo not drawn), which inhibition is on record?
Answer: 14.8%

Question: For `Cc1ccc(C2C3=C(CC(C)(C)CC3=O)NC3=C2C(=O)c2ccccc23)cc1` (stereo not drawn), which inhibition is on record?
Answer: 9.84%

Question: For `COc1cc(C2C3=C(CC(C)(C)CC3=O)NC3=C2C(=O)c2ccccc23)ccc1O` (stereo not drawn), which inhibition is on record?
Answer: 2.3%

Question: Which inhibition does the source give for `CC1(C)CC(=O)C2=C(C1)NC1=C(C(=O)c3ccccc31)C2c1ccc(O)cc1` (stereo not drawn) here?
Answer: 7.92%

Question: Which inhibition does the source give for `CC1(C)CC(=O)C2=C(C1)NC1=C(C(=O)c3ccccc31)C2c1ccc(Cl)cc1` (stereo not drawn) here?
Answer: 44.9%

Question: For `CCN(CC)S(=O)(=O)c1cccc(C(=O)N/N=C2\CCCC(=O)C2)c1`, which inhibition is on record?
Answer: -9.95%

Question: With `CCNc1nc(SCCOc2ccc(Br)cc2)nc(N(C)C)n1` as the molecule, how does the inhibition read?
Answer: -0.8%

Question: With `Cc1nn(C)c(C)c1S(=O)(=O)N1CCC(C(=O)NCCC2=CCCCC2)CC1` as the molecule, how does the inhibition read?
Answer: -9.44%

Question: For `Cc1ccc(C)c(-c2cc(C(=O)Nc3cccc(C(=O)O)c3)c3ccccc3n2)c1`, which inhibition is on record?
Answer: 2.58%

Question: For `COc1ccc(/C=C/C2=NN(Cc3ccccc3)C(=O)CC2)cc1`, which inhibition is on record?
Answer: -0.13%

Question: With `Cc1cc(N2CCN(C)CC2)nc(-c2ccccc2O)n1` as the molecule, how does the inhibition read?
Answer: -1.49%

Question: With `O=C(Nc1ccc(-c2nc3cc(Cl)ccc3c(=O)o2)cc1)c1ccco1` as the molecule, how does the inhibition read?
Answer: 9.67%

Question: For `CC(C)C(=O)Nc1cccc(-c2nc3ccccc3c(=O)o2)c1`, which inhibition is on record?
Answer: 0.23%

Question: With `CCC(=O)Nc1ccc(-c2nnc(-c3ccccc3)o2)cc1` as the molecule, how does the inhibition read?
Answer: 5.07%

Question: Which inhibition does the source give for `COc1ccc(-c2nc3ccccc3c(=O)o2)cc1OC` here?
Answer: 12.4%

Question: For `Cc1cccc(OCC(=O)Nc2cccc(-c3nnc(-c4ccccc4)o3)c2)c1C`, which inhibition is on record?
Answer: 3.74%

Question: With `O=C(Nc1ccc2nc(-c3ccccc3)oc2c1)c1ccco1` as the molecule, how does the inhibition read?
Answer: -2.22%

Question: Which inhibition does the source give for `CCOc1ccc(-c2nc3ccccc3c(=O)o2)cc1` here?
Answer: 3.93%

Question: With `O=C(COc1ccccc1)Nc1cccc(-c2nnc(-c3ccccc3)o2)c1` as the molecule, how does the inhibition read?
Answer: 14.9%

Question: For `O=C1CC(c2ccc(Br)cc2)NC(c2ccc(Br)cc2)C1c1ccccc1` (stereo not drawn), which inhibition is on record?
Answer: 15.2%

Question: Which inhibition does the source give for `Nc1cc(-c2ccccc2)nn1S(=O)(=O)c1ccc(Br)cc1` here?
Answer: 12.3%

Question: Which inhibition does the source give for `COc1cc(SC)ccc1C(=O)Nc1ccc(C)cc1C` here?
Answer: 2.28%

Question: Which inhibition does the source give for `Cc1onc(-c2ccccc2)c1C(=O)N1CCN(C)CC1` here?
Answer: -7.83%

Question: For `Cc1cc(C(=O)N/N=C2\CC(=O)c3ccccc32)c(C)n1-c1ccccc1`, which inhibition is on record?
Answer: -0.53%

Question: For `COc1ccc(/C=N/NC(=O)CC2N=C(Cc3ccccc3)NNC2=O)cc1OC` (stereo not drawn), which inhibition is on record?
Answer: -1.24%

Question: With `O=C(Oc1c(Cl)cc(Cl)c2ccccc12)N1CCCCC1` as the molecule, how does the inhibition read?
Answer: 11.7%

Question: With `NC(=O)CCC(NC(=O)c1ccc(Cl)cc1)C(=O)O` (stereo not drawn) as the molecule, how does the inhibition read?
Answer: 2.33%

Question: With `COc1ccc(NC(=O)CCN2C(=O)[C@@H]3[C@H](C2=O)[C@H]2C=C[C@@H]3C2)cc1` as the molecule, how does the inhibition read?
Answer: -1.56%

Question: For `O=C(Nc1ccc(-c2nc3ccccc3o2)cc1)c1ccc(N2C(=O)C3C4C=CC(C4)C3C2=O)cc1` (stereo not drawn), which inhibition is on record?
Answer: 3.15%

Question: Which inhibition does the source give for `CCCC(=O)Nc1cccc(-c2nc3ccccc3o2)c1` here?
Answer: 5.23%

Question: With `CC(C)(C)C(=O)Nc1cccc(-c2nc3ccccc3c(=O)o2)c1` as the molecule, how does the inhibition read?
Answer: 70.7%

Question: With `O=C1C2C3C=CC(C3)C2C(=O)N1c1ccc(-c2nc3ccccc3o2)cc1` (stereo not drawn) as the molecule, how does the inhibition read?
Answer: 0.58%

Question: Which inhibition does the source give for `COc1ccc(-c2nc3ccccc3c(=O)o2)cc1` here?
Answer: 11.6%

Question: With `CC(=O)Nc1cccc(-c2nc3ccccc3c(=O)o2)c1` as the molecule, how does the inhibition read?
Answer: 9.37%

Question: For `COc1ccc(C2C(Oc3ccccc3)C(=O)N2c2ccc(C)c(C)c2)cc1OC` (stereo not drawn), which inhibition is on record?
Answer: 4.9%

Question: For `Fc1ccc(CNC(=S)NC2CCCC2)cc1`, which inhibition is on record?
Answer: 2.21%

Question: For `CCc1cc(C(=O)OC)c(NC(=O)CC2SC(N)=NC2=O)s1` (stereo not drawn), which inhibition is on record?
Answer: 3.51%

Question: With `CC(=O)N1CCN(c2ccc(N=Cc3c(O)n(-c4ccc(Cl)cc4)c(=O)[nH]c3=O)cc2)CC1` as the molecule, how does the inhibition read?
Answer: -7.57%

Question: Which inhibition does the source give for `COc1ccccc1CCc1nnc(CCC(=O)NC(C)Cc2cccc(C)n2)o1` (stereo not drawn) here?
Answer: -7.73%

Question: With `CCOc1cc(/C=C2\SC(=N)N(c3nonc3N)C2=O)ccc1OCCN1CCOCC1` as the molecule, how does the inhibition read?
Answer: 4.53%

Question: For `COc1cc(/C=C2\SC(=N)N(c3ccc(F)cc3)C2=O)ccc1O`, which inhibition is on record?
Answer: 7.97%

Question: With `COc1ccc(/C=C2\SC(=N)N(c3ccc(F)cc3)C2=O)cc1OC` as the molecule, how does the inhibition read?
Answer: -3.05%

Question: With `CCOc1cc(/C=C2\SC(=N)N(c3nonc3N)C2=O)ccc1OCC(N)=O` as the molecule, how does the inhibition read?
Answer: 4%

Question: For `CCN1C(c2ccccc2)=C(c2ccccc2)S/C1=C\C=C1/SC(=S)N(C)C1=O`, which inhibition is on record?
Answer: 3.07%

Question: Which inhibition does the source give for `Cc1cccnc1-n1c(CN2C(=O)c3ccccc3C2=O)nc2ccccc2c1=O` here?
Answer: -3.32%

Question: With `CCOC(=O)c1c(CSC(=N)N)n(-c2ccccc2)c2cc(Br)c(OC(C)=O)cc12` as the molecule, how does the inhibition read?
Answer: -0.53%

Question: For `CCOC(=O)c1c(CSC(=N)N)n(C)c2cc(Br)c(OC(C)=O)cc12`, which inhibition is on record?
Answer: 1.34%

Question: With `O=C(CN=C1NS(=O)(=O)c2ccccc21)OCC(=O)c1cc(F)ccc1F` as the molecule, how does the inhibition read?
Answer: -7.99%

Question: For `c1ccc(-c2nnc3sc(Cc4cccs4)nn23)cc1`, which inhibition is on record?
Answer: 15.9%

Question: Which inhibition does the source give for `c1ccc(CCc2nn3c(-c4ccncc4)nnc3s2)cc1` here?
Answer: -0.85%

Question: With `C1CCC(c2nn3c(-c4n[nH]c5c4CCC5)nnc3s2)CC1` as the molecule, how does the inhibition read?
Answer: 9.35%

Question: Which inhibition does the source give for `Clc1ccccc1-c1nnc2sc(CCc3ccccc3)nn12` here?
Answer: 5.64%

Question: For `c1csc(Cc2nn3c(-c4ccncc4)nnc3s2)c1`, which inhibition is on record?
Answer: -11.8%

Question: Which inhibition does the source give for `c1ccc(OCc2nn3c(-c4ccncc4)nnc3s2)cc1` here?
Answer: -8.19%

Question: With `c1coc(-c2nnc3sc(Cc4cccs4)nn23)c1` as the molecule, how does the inhibition read?
Answer: -0.74%

Question: For `c1ccc(OCc2nn3c(-c4ccccn4)nnc3s2)cc1`, which inhibition is on record?
Answer: -10.6%

Question: For `O=C(OCc1nc2ccccc2s1)c1cnccn1`, which inhibition is on record?
Answer: -4.85%

Question: For `O=C(c1ccc(=O)[nH]n1)N1CCc2ccccc2C1`, which inhibition is on record?
Answer: 5.26%

Question: Which inhibition does the source give for `COC(=O)CCSCC(=O)Nc1nnc(C)s1` here?
Answer: -2.82%

Question: For `CCN(CC)C(=O)CSc1nnc(-c2ccc(F)cc2)n1N`, which inhibition is on record?
Answer: 3.27%

Question: For `CC(=O)Oc1ccc(C(=O)Nc2cccc(C(=O)c3cccc(NC(=O)c4ccc(OC(C)=O)cc4)c3)c2)cc1`, which inhibition is on record?
Answer: 74.4%

Question: With `COC1=CC(=O)CC(C)C12Oc1cc(OC)cc(OC)c1C2=O` (stereo not drawn) as the molecule, how does the inhibition read?
Answer: -7.12%

Question: For `COCCNC(=O)/C(C#N)=C\c1ccc(CNS(=O)(=O)c2ccccc2)o1`, which inhibition is on record?
Answer: -0.59%

Question: For `O=C1c2ccccc2C(O)(c2ncc[nH]2)N1CCc1ccccc1` (stereo not drawn), which inhibition is on record?
Answer: -2.48%

Question: With `OCCNc1nc(N2CCN(Cc3ccccc3)CC2)nc2ccccc12` as the molecule, how does the inhibition read?
Answer: -8.82%

Question: With `OCCN1CCN(c2nc(NCc3ccco3)c3ccccc3n2)CC1` as the molecule, how does the inhibition read?
Answer: -2.39%

Question: For `Clc1nc(NCc2ccco2)nc(N2CCCCC2)n1`, which inhibition is on record?
Answer: 5.51%

Question: Which inhibition does the source give for `c1ccc(CNc2nc(NCc3ccco3)nc(N3CCOCC3)n2)cc1` here?
Answer: 10.6%

Question: Which inhibition does the source give for `COc1ccccc1Nc1nc(NCc2ccco2)c2ccccc2n1` here?
Answer: 83.7%

Question: For `c1ccc2c(NCC3CCCO3)nc(N3CCCCC3)nc2c1` (stereo not drawn), which inhibition is on record?
Answer: 1.41%

Question: For `CCOCCCNC(=O)c1cc2c(=O)n3cccc(C)c3nc2n1C`, which inhibition is on record?
Answer: 1.27%

Question: With `c1ccc(-c2ncc3c(ccc4ccccc43)n2)cc1` as the molecule, how does the inhibition read?
Answer: 4.61%

Question: Which inhibition does the source give for `CCOc1ncccc1C(=O)Nc1ccccc1C(=O)NCc1ccc2c(c1)OCO2` here?
Answer: -0.12%
